Experimental data reported in PubChem BioAssay (Tox21).
Several values for one entry are separate records, joined by “and”; a condition that tells them apart may be missing. Equal entries are not always repeated. Results filed as inconclusive are left out. Some structures have more than one record in an assay (separate samples or runs), and their calls can disagree. Activity calls are given as the source filed them. Unless noted, calls follow the shape of the dose curve; as a rule, active = well fitted curve in the direction sought with a large enough effect in the repeat runs; inconclusive = weak or mixed curves; inactive = no such curve, though single readings can be large; an effect the other way counts as inactive or inconclusive.

Tests used:
[1] = qHTS assay to identify small molecule antagonists of the TGF-beta/Smad signaling pathway - cell viability counter screen (AID 1346824); also: nearly all actives have a fitted effect of over 50% in size
How it was run: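 Cytotoxicity counter-screen run in the same wells as the beta-lactamase Smad reporter read: CellTiter-Glo luminescence after 30 min at room temperature. HEK 293T SBE-bla cells had 5 hr compound exposure at 37 C with TGF-beta1 (0.25 ng/mL stock).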

[2] = qHTS assay to identify small molecule agonists of the TGF-beta/Smad signaling pathway - cell viability counter screen (AID 1346829); also: top concentration of the series differs between compounds; nearly all actives have a fitted effect of over 45% in size
How it was run: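 Luminescence from CellTiter-Glo, read after a 30 min room-temperature incubation, gives cell viability of SBE-bla HEK 293T cells treated 5 hr with compounds at 37 C.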

[3] = Human pregnane X receptor (PXR) small molecule agonists, qHTS cell viability counter screen (AID 1346977); also: nearly all actives have a fitted effect of over 50% in size
How it was run: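 HepG2 cells stably carrying the PXR-Luc reporter are cultured with 5% charcoal-stripped FBS and treated with compounds for 24hr. CellTiter-Fluor is added at 23hr and fluorescence is read after 1hr.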

[4] = Caspase-3/7 induction in CHO-K1 cells by small molecules, qHTS cell viability counter screen (AID 1346979); also: nearly all actives have a fitted effect of over 35% in size
How it was run: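 Seeding: 1,500 CHO-K1 cells/well. Rest: 5hr, 37C. Treatment: compounds in DMSO, 16hr. Read: CellTiter-Fluor, 1hr, fluorescence.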

[5] = Caspase-3/7 induction in HepG2 cells by small molecules, qHTS cell viability counter screen (AID 1346981); also: series mostly up to about 92 µM; nearly all actives have a fitted effect of over 30% in size
How it was run: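 Steps: seed 2,000 HepG2 cells per well; incubate 5 hr at 37 C; pin-add compounds in DMSO; incubate 16 hr; add CellTiter-Fluor; after 1 hr at 37 C and 5% CO2, read fluorescence.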

[6] = target: Nuclear receptor subfamily 1 group I member 2 (Homo sapiens) (UniProt O75469); assay: Human pregnane X receptor (PXR) small molecule agonists, qHTS assay (AID 1346982); also: nearly all actives have a fitted effect of over 35% in size; also: potency is read from the fitted curve at half-maximal effect
How it was run: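 Agonist mode qHTS: PXR-Luc HepG2 cells plated 5 hr before DMSO-dissolved compounds were pinned in, cultured 24 hr at 37 C, 5% CO2; ONE-Glo luminescence readout.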

[7] = target: Nuclear receptor subfamily 1 group I member 2 (Homo sapiens) (UniProt O75469); assay: CYP3A4 induction through human pregnane X receptor (PXR) by small molecules, qHTS assay (AID 1346984); also: nearly all actives have a fitted effect of over 40% in size; also: potency is read from the fitted curve at half-maximal effect
How it was run: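 Steps: seed DPX-2 cells, 5 hr at 37C; pin-transfer compounds; 24 hr at 37C; add Luciferin-IPA (3uM final), 3 hr at 37C; add One-Glo, 30 min RT; read luminescence.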

[8] = target: Nuclear receptor subfamily 1 group I member 2 (Homo sapiens) (UniProt O75469); assay: Human pregnane X receptor (PXR) activation by small molecules, qHTS assay (AID 1346985); also: nearly all actives have a fitted effect of over 40% in size; also: potency is read from the fitted curve at half-maximal effect
How it was run: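 DPX-2 cells (HepG2 co-transfected with a PXR response element and a CYP3A4-promoter luciferase construct) were seeded at 2,000 per well, rested 5 hr at 37C, then exposed to DMSO-dissolved compounds for 24 hr. Activation was read as luciferase luminescence.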

[9] = target: Cytochrome P450 2D6 (Homo sapiens) (UniProt P10635); assay: Cytochrome P450 Family 2 Subfamily D Member 6 (CYP2D6) small molecule antagonists: luciferase reporter qHTS assay (AID 1671196); also: nearly all actives have a fitted effect of over 50% in size; also: potency is read from the fitted curve at half-maximal effect
How it was run: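 P450-Glo format: CYP2D6 converts a proluciferin substrate to luciferin in an NADPH-driven reaction lasting 1 h at room temperature. Light output, proportional to CYP2D6 activity, reflects interference by test chemicals.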

[10] = target: Progesterone receptor (Homo sapiens) (UniProt P06401); assay: qHTS assay to identify small molecule agonists of the progesterone receptor (PR) signaling pathway (AID 1346784; calls by dose curve; also: nearly all actives have a fitted effect of over 30% in size)
How it was run: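 The screen uses PR-UAS-bla HEK 293T cells in charcoal-stripped serum (2%). Compounds are applied for 16 hr at 37C after a 6 hr pre-incubation, and reporter activity is detected with a FRET beta-lactamase substrate after 2 hr at room temperature.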

[11] = target: Progesterone receptor (Homo sapiens) (UniProt P06401); assay: qHTS assay to identify small molecule antagonists of the progesterone receptor (PR) signaling pathway (AID 1346795; active = well fitted inhibition curve with a large enough effect in the signal ratio in the repeat runs, not every such curve was filed as active; the % refers to the signal ratio)
How it was run: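 After 6 hr plating at 37C in 2% stripped-serum medium, PR-UAS-bla HEK293T cells got compounds, then 1 nM R5020. Sixteen hours later, LiveBLAzer substrate was applied for 2 hr at room temperature and fluorescence was recorded.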

[12] = qHTS assay to identify small molecule agonists of the progesterone receptor (PR) signaling pathway - cell viability counter screen (AID 1346799; calls by dose curve; also: nearly all actives have a fitted effect of over 45% in size; also: potency is read from the fitted curve at half-maximal effect)
How it was run: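 Viability was scored by ATP luminescence (CellTiter-Glo, 30 min, room temperature) in the same wells used for the reporter readout, after 16 hr compound exposure of PR-UAS-bla HEK293T cells.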

[13] = target: Thyrotropin-releasing hormone receptor (Homo sapiens) (UniProt P34981); assay: qHTS assay to identify small molecule antagonists of the thyrotropin-releasing hormone receptor (TRHR) signaling pathway (AID 1346877; active = well fitted inhibition curve with a large enough effect in the repeat runs, not every such curve was filed as active; also: potency is read from the fitted curve at half-maximal effect)
How it was run: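 Cells (TRHR-HEK293) are plated and kept 18 h at 37 °C/5% CO2. A calcium-sensitive dye is added for 2 h, compound follows for 5 min at room temperature, and TRH is then given at 1 nM final.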

[14] = target: Thyrotropin-releasing hormone receptor (Homo sapiens) (UniProt P34981); assay: qHTS assay to identify small molecule agonists of the thyrotropin-releasing hormone receptor (TRHR) signaling pathway (AID 1346891; calls by dose curve; also: potency is read from the fitted curve at half-maximal effect;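 as to activation: HEK293 cells expressing TRHR with calcium dye readout; series mostly up to about 58 µM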)
How it was run: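 Kinetic fluorescence (3 min, 1 s intervals) reported intracellular calcium after compound transfer onto TRHR-Hek293 cells pre-loaded with dye for 2 h at 37 °C.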

[15] = Caspase-3/7 induction in CHO-K1 cells by small molecules, qHTS assay (AID 1346980); also: nearly all actives have a fitted effect of over 15% in size
How it was run: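 Luminescent Caspase-Glo 3/7 read (30min, room temperature) quantified apoptosis induction. Cells were wild-type CHO-K1, treated with compound for 17hr at 37 C and 5% CO2.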

[16] = target: Nuclear receptor subfamily 1 group I member 2 (Rattus norvegicus) (UniProt Q9R1A7); assay: Rat pregnane X receptor (rPXR) activation by small molecules, qHTS assay (AID 1346983); conditions: rPXR luciferase reporter cells, One-Glo luminescence, 24 h; stronger effect = higher value; also: nearly all actives have a fitted effect of over 20% in size
How it was run: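 Luminescent readout (One-Glo luciferase, 30 min room temperature) followed 24 hr compound treatment at 37 C of rPXR cells plated 2,000 per well and preincubated 5hr; qHTS format with compounds delivered in DMSO.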

[17] = qHTS assay to identify small molecule agonists of the TGF-beta/Smad signaling pathway (AID 1346859; active = well fitted activation curve with a large enough effect in the signal ratio in the repeat runs, not every such curve was filed as active; the % refers to the signal ratio; also: series mostly up to about 77 µM)
How it was run: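 Dual-wavelength fluorescence (460/530 nm emission) quantified beta-lactamase expression under the Smad binding element in HEK 293T cells following 5 hr compound treatment at 37 C.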

[18] = Caspase-3/7 induction in HepG2 cells by small molecules, qHTS assay (AID 1346978); also: nearly all actives have a fitted effect of over 15% in size
How it was run: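 Caspase-3/7 induction was measured by Caspase-Glo 3/7 luminescence (30 min, room temperature) after a 17 hr compound exposure of wild-type HepG2 cells seeded at 2,000 per well and pre-incubated 5 hr.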

[19] = qHTS assay to identify small molecule antagonists of the progesterone receptor (PR) signaling pathway - cell viability counter screen (AID 1346798); also: series mostly up to about 92 µM; nearly all actives have a fitted effect of over 50% in size
How it was run: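 Viability was determined by ATP-based luminescence (CellTiter-Glo) in PR-UAS-bla HEK293T cells cultured in 2% charcoal-stripped serum and incubated 16 hr with compounds under R5020 stimulation.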
% is scaled to controls: 0 for no effect and ±100 for the full control effect.

Sequence of Nuclear receptor subfamily 1 group I member 2 (Homo sapiens) (O75469 whole entry, looked up): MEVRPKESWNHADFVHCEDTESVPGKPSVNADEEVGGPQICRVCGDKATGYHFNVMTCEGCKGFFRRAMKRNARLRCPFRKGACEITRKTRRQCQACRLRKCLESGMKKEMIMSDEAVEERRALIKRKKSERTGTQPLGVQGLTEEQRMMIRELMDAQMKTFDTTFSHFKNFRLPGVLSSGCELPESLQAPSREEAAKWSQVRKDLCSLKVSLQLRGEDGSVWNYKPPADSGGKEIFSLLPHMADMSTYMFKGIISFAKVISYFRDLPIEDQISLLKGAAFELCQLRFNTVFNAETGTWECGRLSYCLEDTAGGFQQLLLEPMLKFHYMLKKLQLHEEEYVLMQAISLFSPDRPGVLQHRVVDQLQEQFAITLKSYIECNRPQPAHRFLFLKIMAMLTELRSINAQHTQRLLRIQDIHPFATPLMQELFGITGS
Sequence of Cytochrome P450 2D6 (Homo sapiens) (P10635 whole entry, looked up): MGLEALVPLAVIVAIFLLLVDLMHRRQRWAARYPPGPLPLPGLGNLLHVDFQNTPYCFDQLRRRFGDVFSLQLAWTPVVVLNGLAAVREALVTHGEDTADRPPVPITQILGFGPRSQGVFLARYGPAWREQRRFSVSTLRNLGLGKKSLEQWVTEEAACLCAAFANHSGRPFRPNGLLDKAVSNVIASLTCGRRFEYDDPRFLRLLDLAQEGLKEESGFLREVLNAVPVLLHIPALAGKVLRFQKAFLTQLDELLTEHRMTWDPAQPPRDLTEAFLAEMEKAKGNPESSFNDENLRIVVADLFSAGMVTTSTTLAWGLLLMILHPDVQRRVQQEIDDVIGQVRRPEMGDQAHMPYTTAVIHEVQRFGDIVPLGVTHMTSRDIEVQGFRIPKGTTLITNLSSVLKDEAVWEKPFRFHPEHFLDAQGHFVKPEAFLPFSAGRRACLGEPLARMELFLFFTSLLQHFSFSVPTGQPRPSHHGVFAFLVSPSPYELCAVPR
Sequence of Thyrotropin-releasing hormone receptor (Homo sapiens) (P34981 whole entry, looked up): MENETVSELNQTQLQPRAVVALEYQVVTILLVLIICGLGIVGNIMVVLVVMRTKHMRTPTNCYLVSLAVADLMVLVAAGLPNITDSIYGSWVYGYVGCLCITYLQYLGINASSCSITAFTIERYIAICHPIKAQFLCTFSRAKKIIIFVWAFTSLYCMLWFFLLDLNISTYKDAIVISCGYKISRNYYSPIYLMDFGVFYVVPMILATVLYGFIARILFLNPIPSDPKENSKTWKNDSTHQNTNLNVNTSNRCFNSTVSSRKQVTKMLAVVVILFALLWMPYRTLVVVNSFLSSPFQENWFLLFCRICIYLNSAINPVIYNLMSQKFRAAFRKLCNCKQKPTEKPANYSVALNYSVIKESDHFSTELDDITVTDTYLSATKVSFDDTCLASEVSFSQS
Sequence of Progesterone receptor (Homo sapiens) (P06401 whole entry, looked up): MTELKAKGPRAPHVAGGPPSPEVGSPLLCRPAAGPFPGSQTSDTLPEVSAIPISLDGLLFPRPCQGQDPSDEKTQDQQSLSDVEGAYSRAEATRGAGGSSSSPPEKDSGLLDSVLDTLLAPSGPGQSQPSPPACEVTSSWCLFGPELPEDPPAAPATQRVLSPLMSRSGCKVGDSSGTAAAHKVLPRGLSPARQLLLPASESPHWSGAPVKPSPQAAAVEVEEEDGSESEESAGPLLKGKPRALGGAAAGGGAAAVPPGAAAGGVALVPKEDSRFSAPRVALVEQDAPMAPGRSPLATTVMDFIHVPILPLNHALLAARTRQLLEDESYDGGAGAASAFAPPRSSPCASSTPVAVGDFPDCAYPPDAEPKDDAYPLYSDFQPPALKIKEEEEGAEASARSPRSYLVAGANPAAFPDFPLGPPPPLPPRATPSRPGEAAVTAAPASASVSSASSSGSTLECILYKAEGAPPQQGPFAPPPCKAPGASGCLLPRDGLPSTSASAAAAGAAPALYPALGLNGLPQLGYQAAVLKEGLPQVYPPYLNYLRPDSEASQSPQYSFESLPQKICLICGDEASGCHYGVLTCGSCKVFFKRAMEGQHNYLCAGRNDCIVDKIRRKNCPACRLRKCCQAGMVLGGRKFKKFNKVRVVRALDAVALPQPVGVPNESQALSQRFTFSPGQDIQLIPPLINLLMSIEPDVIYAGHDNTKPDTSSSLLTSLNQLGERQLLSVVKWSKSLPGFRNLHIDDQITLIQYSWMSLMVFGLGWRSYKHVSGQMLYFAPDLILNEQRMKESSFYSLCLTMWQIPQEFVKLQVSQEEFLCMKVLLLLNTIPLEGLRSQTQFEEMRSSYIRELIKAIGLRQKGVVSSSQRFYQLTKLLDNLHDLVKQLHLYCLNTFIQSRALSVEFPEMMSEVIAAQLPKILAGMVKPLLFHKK
Sequence of Nuclear receptor subfamily 1 group I member 2 (Rattus norvegicus) (Q9R1A7 whole entry, looked up): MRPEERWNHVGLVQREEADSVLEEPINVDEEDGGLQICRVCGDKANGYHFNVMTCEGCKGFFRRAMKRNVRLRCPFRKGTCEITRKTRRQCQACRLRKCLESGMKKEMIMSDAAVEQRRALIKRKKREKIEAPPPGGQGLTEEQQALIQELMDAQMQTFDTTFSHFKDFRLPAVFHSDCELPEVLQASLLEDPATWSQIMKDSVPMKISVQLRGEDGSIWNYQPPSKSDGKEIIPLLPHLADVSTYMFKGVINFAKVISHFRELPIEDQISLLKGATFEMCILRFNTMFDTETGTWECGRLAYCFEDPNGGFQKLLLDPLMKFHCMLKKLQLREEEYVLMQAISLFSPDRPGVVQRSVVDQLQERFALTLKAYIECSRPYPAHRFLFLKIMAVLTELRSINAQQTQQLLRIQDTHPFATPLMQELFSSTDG

CC(=O)O[C@]1(C(C)=O)CC[C@H]2[C@@H]3C[C@H](C)C4=CC(=O)CC[C@]4(C)[C@H]3CC[C@@]21C
active: Potency [6] 5.44 µM | Potency [8] 1.58 µM
inactive: Potency [1] | Potency [2] | Potency [3] | Potency [4] | Potency [5] | Potency [7] | Potency [9]

O=S(=O)(O)c1ccc2nc(-c3ccccc3)[nH]c2c1
inactive: Potency [10] | Potency [11] | Potency [13] | Potency [14] | Potency [3] | Potency [4] | Potency [15] | Potency [5] | Potency [6] | max activation [16] -3.42% | Potency [7] | Potency [8]
active: Potency [12] 32.7 µM and 8.41 µM | Potency [9] 21.4 µM and 13.8 µM

CC[C@@H](N)CO
inactive: Potency [10] | Potency [11] | Potency [12] | Potency [1] | Potency [2] | outcome [17] | Potency [13] | Potency [14] | Potency [3] | Potency [18] | Potency [4] | Potency [15] | Potency [5] | Potency [6] | Potency [9]

O=C1OC2(c3ccc(O)cc3Oc3cc(O)ccc32)c2ccccc21
21.7 µM (active) and inactive: Potency [6]
active: Potency [13] 536 nM and 3.7 µM | Potency [14] 155 nM and 1.69 µM | Potency [7] 14.1 µM
inactive: Potency [19] | Potency [12] | Potency [1] | Potency [2] | Potency [18] | Potency [15] | max activation [16] 0.287% | Potency [9]
